Assay [1] has as its target Mitogen-activated protein kinase 8 (Homo sapiens) (UniProt P45983). The conditions noted are these: at 1 µM.
Assay [2] has the same target. To be noted: at 10 µM.
Assay [3] concerns the target Mitogen-activated protein kinase 9 (Homo sapiens) (UniProt P45984). To be noted: at 1 µM.
For assay [4] the target is unchanged. The conditions noted are these: at 10 µM.
Assay [5] addresses Mitogen-activated protein kinase 10 (Homo sapiens) (UniProt P53779). To be noted: at 1 µM.
Assay [6] shares this target. The conditions noted are these: at 10 µM.
The target in assay [7] is LIM domain kinase 1 (Homo sapiens) (UniProt P53667). To be noted: at 1 µM.
Sequence of LIM domain kinase 1 (Homo sapiens) (P53667 whole entry, looked up, the tested form may be a part): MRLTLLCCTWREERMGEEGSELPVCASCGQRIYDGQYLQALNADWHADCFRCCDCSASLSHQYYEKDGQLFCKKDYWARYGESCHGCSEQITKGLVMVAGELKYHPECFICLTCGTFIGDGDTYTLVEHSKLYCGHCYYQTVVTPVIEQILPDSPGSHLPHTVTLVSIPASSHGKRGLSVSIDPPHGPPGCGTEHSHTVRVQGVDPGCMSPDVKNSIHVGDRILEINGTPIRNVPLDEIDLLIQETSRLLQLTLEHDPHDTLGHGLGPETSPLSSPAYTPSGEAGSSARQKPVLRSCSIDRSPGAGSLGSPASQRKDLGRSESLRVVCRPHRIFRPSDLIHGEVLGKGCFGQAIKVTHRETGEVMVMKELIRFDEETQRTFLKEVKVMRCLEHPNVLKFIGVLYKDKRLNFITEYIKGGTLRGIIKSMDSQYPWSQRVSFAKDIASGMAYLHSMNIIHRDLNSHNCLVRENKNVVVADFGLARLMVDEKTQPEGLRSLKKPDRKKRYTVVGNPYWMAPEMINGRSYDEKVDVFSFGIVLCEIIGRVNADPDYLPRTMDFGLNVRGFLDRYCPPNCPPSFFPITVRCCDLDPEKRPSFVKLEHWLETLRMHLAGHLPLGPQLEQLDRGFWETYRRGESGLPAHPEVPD
Assay [8] deals with Vascular endothelial growth factor receptor 2 (Homo sapiens) (UniProt P35968). To be noted: at 1 µM.
Sequence of Vascular endothelial growth factor receptor 2 (Homo sapiens) (P35968 whole entry): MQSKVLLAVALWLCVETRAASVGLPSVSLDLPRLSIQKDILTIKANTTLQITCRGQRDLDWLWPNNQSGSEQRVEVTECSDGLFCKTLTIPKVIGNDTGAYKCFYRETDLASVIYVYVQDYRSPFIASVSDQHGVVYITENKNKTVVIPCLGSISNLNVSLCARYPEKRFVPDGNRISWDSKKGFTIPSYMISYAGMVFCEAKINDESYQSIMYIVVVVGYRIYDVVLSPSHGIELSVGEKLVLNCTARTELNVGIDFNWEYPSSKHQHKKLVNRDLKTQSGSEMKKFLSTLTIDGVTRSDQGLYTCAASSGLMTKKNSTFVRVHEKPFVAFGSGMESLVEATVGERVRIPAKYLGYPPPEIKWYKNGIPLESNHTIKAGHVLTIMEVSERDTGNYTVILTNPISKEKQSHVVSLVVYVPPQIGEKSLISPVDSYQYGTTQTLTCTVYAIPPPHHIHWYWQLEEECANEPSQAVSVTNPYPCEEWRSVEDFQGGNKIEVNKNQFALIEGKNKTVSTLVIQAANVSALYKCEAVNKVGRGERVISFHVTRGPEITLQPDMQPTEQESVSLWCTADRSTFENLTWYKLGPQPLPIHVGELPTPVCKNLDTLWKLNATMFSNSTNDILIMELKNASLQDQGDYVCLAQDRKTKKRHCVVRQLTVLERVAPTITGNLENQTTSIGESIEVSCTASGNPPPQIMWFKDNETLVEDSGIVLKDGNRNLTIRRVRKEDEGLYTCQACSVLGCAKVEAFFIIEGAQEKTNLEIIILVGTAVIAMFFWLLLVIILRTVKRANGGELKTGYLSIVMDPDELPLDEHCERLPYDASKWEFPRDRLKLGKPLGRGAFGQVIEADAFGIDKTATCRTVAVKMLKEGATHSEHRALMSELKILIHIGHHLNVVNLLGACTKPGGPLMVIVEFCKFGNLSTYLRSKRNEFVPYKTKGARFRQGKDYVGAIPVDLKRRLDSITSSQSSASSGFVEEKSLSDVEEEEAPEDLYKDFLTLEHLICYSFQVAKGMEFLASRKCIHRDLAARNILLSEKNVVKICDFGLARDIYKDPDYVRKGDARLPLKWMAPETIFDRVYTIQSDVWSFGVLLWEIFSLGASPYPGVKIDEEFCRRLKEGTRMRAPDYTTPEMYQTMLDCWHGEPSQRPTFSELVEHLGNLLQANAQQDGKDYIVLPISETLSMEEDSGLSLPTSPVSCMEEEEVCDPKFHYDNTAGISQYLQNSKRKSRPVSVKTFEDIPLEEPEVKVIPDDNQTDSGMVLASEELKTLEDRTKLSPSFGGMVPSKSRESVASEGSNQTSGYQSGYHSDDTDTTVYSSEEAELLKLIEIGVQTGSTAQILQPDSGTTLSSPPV
Assay [9] has the same target. The conditions noted are these: at 10 µM.
In assay [10] the target is LIM domain kinase 1 (Homo sapiens) (UniProt P53667). To be noted: at 10 µM.

Drawing on ChEMBL document CHEMBL2218924, “A broad activity screen in support of a chemogenomic map for kinase signalling research and drug discovery” (Biochem J, 2013), this text covers residual activity for 17 molecules.

Sequence of Mitogen-activated protein kinase 10 (Homo sapiens) (P53779 whole entry): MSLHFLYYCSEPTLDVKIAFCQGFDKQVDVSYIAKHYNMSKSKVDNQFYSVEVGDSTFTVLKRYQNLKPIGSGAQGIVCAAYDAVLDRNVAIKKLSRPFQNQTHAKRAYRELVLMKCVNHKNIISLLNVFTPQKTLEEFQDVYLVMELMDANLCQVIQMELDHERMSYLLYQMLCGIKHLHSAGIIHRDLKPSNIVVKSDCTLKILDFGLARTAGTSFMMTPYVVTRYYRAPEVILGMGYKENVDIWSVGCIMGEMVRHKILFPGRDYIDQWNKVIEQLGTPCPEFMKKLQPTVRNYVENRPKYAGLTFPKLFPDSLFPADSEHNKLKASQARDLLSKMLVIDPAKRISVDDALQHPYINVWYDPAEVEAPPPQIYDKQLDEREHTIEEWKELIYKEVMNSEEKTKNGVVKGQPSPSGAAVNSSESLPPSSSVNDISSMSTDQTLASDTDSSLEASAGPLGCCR
Sequence of Mitogen-activated protein kinase 9 (Homo sapiens) (P45984 whole entry, looked up): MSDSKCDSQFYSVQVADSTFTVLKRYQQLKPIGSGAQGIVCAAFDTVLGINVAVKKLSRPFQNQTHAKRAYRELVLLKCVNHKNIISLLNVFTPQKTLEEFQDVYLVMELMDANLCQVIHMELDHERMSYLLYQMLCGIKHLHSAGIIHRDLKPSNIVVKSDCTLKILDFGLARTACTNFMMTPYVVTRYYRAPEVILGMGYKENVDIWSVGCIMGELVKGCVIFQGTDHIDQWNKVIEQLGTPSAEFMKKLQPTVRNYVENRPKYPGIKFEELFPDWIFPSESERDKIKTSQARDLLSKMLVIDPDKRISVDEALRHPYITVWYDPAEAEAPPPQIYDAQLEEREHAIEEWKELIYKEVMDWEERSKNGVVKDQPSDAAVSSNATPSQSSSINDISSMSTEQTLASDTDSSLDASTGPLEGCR
Sequence of Mitogen-activated protein kinase 8 (Homo sapiens) (P45983 whole entry): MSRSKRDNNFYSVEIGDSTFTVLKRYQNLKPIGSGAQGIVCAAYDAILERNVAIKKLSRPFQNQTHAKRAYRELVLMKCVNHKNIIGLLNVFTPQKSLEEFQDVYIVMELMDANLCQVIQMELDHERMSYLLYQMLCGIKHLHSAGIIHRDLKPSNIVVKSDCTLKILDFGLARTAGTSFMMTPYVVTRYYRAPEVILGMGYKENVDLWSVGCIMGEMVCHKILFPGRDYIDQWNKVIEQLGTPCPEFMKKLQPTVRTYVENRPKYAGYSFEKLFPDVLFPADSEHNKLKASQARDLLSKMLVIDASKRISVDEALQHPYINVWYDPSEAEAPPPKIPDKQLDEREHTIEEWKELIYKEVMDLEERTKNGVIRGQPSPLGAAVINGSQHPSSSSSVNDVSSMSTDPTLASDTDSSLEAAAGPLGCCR

On to `CCc1nc(-c2ccc(OC)cc2)[nH]c1-c1ccncc1`, for which the residual activity in assay [1] was 104%; in assay [2] it was 106%; in assay [3], 102%; in assay [4], 105%; in assay [5], 126%; in [6], 123%. In assay [7], the residual activity stood at 100%.

Regarding `N/C(=N\[N+](=O)[O-])N/N=C\c1ccc(-c2cccc([N+](=O)[O-])c2)o1`, the residual activity is 100% in [3]; 98% in assay [4]; 95% in assay [5]; 79% in assay [6]; 92% in assay [8]; 84% in assay [9].

As for `CC(C)(C)c1cc(C=C(C#N)C#N)cc(Br)c1O`, the residual activity in [1] was 116%; in assay [2] it was 110%; in assay [3], 103%; in assay [4], 114%; in [6], 54%; in [8], 107%. Moreover, the residual activity came out at 83% in [9] and 111% in [7].

For the molecule `O=C1Nc2ccc3ncsc3c2/C1=C/c1c[nH]cn1`, the residual activity in [1] came out at 63%; in [2], 22%; in [3], 71%; in [4], 16%; in assay [5], 20%; in [6], 20%. Moreover, the residual activity in assay [8] was determined as 2%; in assay [9], 0%; in assay [7], 55%; in assay [10], 10%.

On to `COc1cc(OC)c(/C=C2\C(=O)Nc3ccccc32)c(OC)c1`, for which the residual activity in assay [3] stood at 89%; in assay [4], 88%; in [5], 85%; in assay [6] it was 103%; in assay [8], 96%; in assay [9] it was 91%. For the same molecule, the residual activity in assay [7] and in [10] was 83% each time.

With `O=c1[nH]c2ccccc2n1C1CCN(Cc2ccc(-c3nc4cc5[nH]cnc5cc4nc3-c3ccccc3)cc2)CC1`, the residual activity came out at 110% in [1]; 86% in [2]; 104% in assay [3]; 101% in [4]; 105% in assay [5]; 69% in [6]. Moreover, the residual activity came out at 107% in [8], 90% in [9], 115% in assay [7] and 97% in assay [10].

With `O=C1NC(=O)c2c1c1c3ccccc3n3c1c1c2c2ccccc2n1C1CCC3O1`, the residual activity was 63% in assay [5], 56% in [6], 38% in assay [8] and 18% in assay [9].

With `c1cc(-c2cnn3cc(-c4ccc(OCCN5CCCCC5)cc4)cnc23)ccn1`, the residual activity in assay [1] amounted to 117%; in assay [2] it was 106%; in assay [6] it was 82%; in assay [8], 4%; in assay [9], 1%; in assay [10], 27%.

In the case of `CCn1cnc2c(Nc3cccc(Cl)c3)nc(N[C@@H]3CCCC[C@@H]3N)nc21`, the residual activity is 91% in assay [5]; 84% in [6]; 85% in assay [8]; 45% in [9]; 89% in [7]; 63% in [10].

For `COC(=O)[C@@]1(O)C[C@H]2O[C@]1(C)n1c3ccccc3c3c4c(c5c6ccccc6n2c5c31)C(=O)NC4`, the residual activity in assay [1] was -12%; in [2], -20%; in [3], 5%; in assay [4], -11%; in assay [5] it was -3%; in assay [6], -1%. Further, the residual activity is 3% in assay [8], 0% in assay [9], 6% in assay [7] and 3% in assay [10].

For the molecule `COc1ccc2c(c[n+](C)c3c4cc5c(cc4ccc23)OCO5)c1OC`, the residual activity in [1] turned out to be 100%; in assay [2], 64%; in [5], 81%; in [6], 63%; in assay [9] it was 90%; in assay [10] it was 87%.

On to `COc1ccc2c(c1)/C(=C/c1cnc[nH]1)C(=O)N2`, for which the residual activity amounted to 82% in [3]; 47% in assay [4]; 80% in assay [5]; 27% in assay [6]; 47% in assay [8]; 3% in assay [9]. Further, the residual activity in assay [10] was determined as 48%.

`COc1cc2ncnc(Nc3ccc(OCc4ccccc4)cc3)c2cc1OC`: the residual activity stood at 102% in assay [1]; 101% in [2]; 106% in [3]; 101% in [4]; 106% in assay [5]; 110% in [6]. Further, the residual activity is 60% in assay [8], 11% in assay [9], 110% in [7] and 70% in assay [10].

Regarding `O=[N+]([O-])/C=C/c1ccc2c(c1)OCO2`, the residual activity in [1] was determined as 120%; in assay [2], 102%; in assay [3], 99%; in assay [4], 103%; in assay [5], 88%; in [6], 92%. In addition, the residual activity turned out to be 101% in [8], 85% in assay [9], 114% in assay [7] and 97% in assay [10].

Regarding `CC(C)[C@H](CO)Nc1nc(Nc2cccc(Cl)c2)c2ncn(C(C)C)c2n1`, the residual activity in assay [3] was 90%; in [4], 97%; in assay [9] it was 58%; in [7], 98%; in [10], 90%.

Turning to `O=C1c2ccccc2-c2nc3nnnn3nc21`, the residual activity in assay [1] was 114%; in assay [2] it was 83%; in assay [3] it was 109%; in assay [4], 83%; in assay [5], 112%; in assay [6], 100%. The residual activity in assay [8] is 109%; in assay [9] it was 104%.

With `C[S+]([O-])c1ccc(-c2nc(-c3ccc(F)cc3)c(-c3ccncc3)[nH]2)cc1` (centres undefined), the residual activity amounted to 111% in [1]; 95% in [2]; 74% in [3]; 30% in assay [4]; 107% in [8]; 60% in assay [9]. For the same molecule, the values for the residual activity in assay [7] and in assay [10] were 110% and 82%, respectively.
